# Spn PMK inh – blocks S. pneumoniae phosphomevalonate kinase; purified PMK, PK/LDH-coupled NADH absorbance 340 nm; 65,000 compounds, 0.49% hits; inhibition, % at 10 µM;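 active = top-ranked compounds by inhibition in the single 10 µM screen, taking a fixed number of the strongest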;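 note: 0% = full reaction with DMSO carrier and 100% = background rate without enzyme reaction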
# MK inhibit – inhibitors of Streptococcus pneumoniae mevalonate kinase; inhibition, % at 10 µM; 65,000 compounds, 0.48% hits; purified MK, PK/LDH-coupled NADH absorbance 340 nm;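 active = ranked among the strongest by inhibition in the single 10 µM screen, a fixed top-ranked set picked for dose follow-up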
# Spn DPM-DC inh – blocks S. pneumoniae diphosphomevalonate decarboxylase | calls only at 10 µM | AID 556 | 65,000 compounds, 0.49% hits | purified DPM-DC, PK/LDH coupled NADH fluorescence;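 active = the 320 compounds with the highest percent inhibition in the single-dose primary screen, excluding strongly autofluorescent ones, cut at about 32% in these data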;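 note: kinetic rate of NADH fluorescence loss reporting ADP formed by the decarboxylase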
# A340 absorber – compound absorbs light at 340 nm | compound absorbance at 340 nm, fold over control | fold change at 10 µM | 65,000 tested, under 10 active | AID 708;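 active = at 10 µM dose, initial 340 nm absorbance at least 2 fold that of control wells; inactive = change under 2 fold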;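 note: initial absorbance extrapolated from kinetic A340 decline of NADH oxidation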
# NADH coupling – blocks coupling enzymes of NAD/NADH assays; coupled PK/LDH NADH assays, four targets; IC50, µM (series often up to 10 µM), without a hit: at the highest dose inhibition; 65,000 compounds, 0.02% hits; AID 774;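 active = single-dose screening hits from any of four coupled enzyme assays that gave an IC50 when retested across doses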;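 note: the DPM-DC format reads NADH fluorescence rather than 340 nm absorbance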
# Autofluor 339 – intrinsic fluorescence of library compounds, ex339/em460 – biochemical, MLSMR library, data from DPM-DC assay, artefact control, profiling panel; 65,000 compounds, 5.5% hits; compound autofluorescence, ex339/em460 nm, NADH buffer; stronger effect = higher value; 1 = no-compound wells, NADH background; fluorescence fold increase at 10 µM; AID 709;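 active = at 10 µM, mean starting fluorescence two-fold or more over control wells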;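 note: signal is the first read of a kinetic run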
# Starred values were filed as active, the others as inactive; i = inactive; · = no result given; + = active, no number. The list is not random: actives were taken first. Their share in the collection is about 6.5%.
SMILES,Spn PMK inh,MK inhibit,Spn DPM-DC inh,A340 absorber,NADH coupling,Autofluor 339
CC(=O)Nc1cccc(-c2nnc(SCc3ccccc3C#N)n2C)c1,1,13,i,0.98,5%,1
CCN1CCN(c2oc(-c3ccc(OC)cc3)nc2C#N)CC1,0,2,·,1.1,1%,3.8*
O=C(c1noc2c1CCCC2)N1CCCCC1,8,10,+,0.99,19%,0.67
COc1cccc(CNC(=O)Cn2cccc2)c1,7,6,i,0.98,4%,1
Cc1ccc(-c2nc3cc(NC(=O)C(C)C)ccc3o2)cc1,1,5,·,1.1,2%,2.5*
Clc1cccc(-c2nnc3sc(-c4ccc5c(c4)OCO5)nn23)c1,3,0,i,1.1,1%,1.2
CCc1cc2c(-c3ccccc3)cc(=O)oc2c(CN2CCOCC2)c1O,4,14,i,1.1,6%,2.5*
Cc1cc(N2CCCC2)n2nc(C)nc2n1,5,6,i,1,4%,1.1
COC(=O)c1ccc(OCC(=O)Nc2nn(-c3ccccc3)nc2C(N)=O)cc1,12,14,i,1,15%,2.2*
CC(C)(C)C(=O)/C=C(N)/C=C/c1ccccc1,1,0,i,1.1,0%,1.1
COc1ccc2[nH]c(=O)c(CN(C(=O)c3ccccn3)c3ccccc3)cc2c1,10,13,·,1.1,12%,3.4*
COc1ccc(C(O)Cn2c(=N)n(CCCN(C)C)c3ccccc32)cc1 (centres undefined),8,0,+,1,8%,0.99
Cc1ccc(NC(=O)CSc2nnc(-c3ccc(S(=O)(=O)N4CCCC4)cc3)o2)cc1C,20,0,i,1.1,7%,1.1
COc1cccc(C(=O)Nc2ccc(NC(=O)C(C)C)nc2)c1,2,11,+,1,16%,1.2
CCCOc1ccc(-c2nc(C#N)c(N3CCN(C)CC3)o2)cc1,0,4,·,1.1,2%,3.9*
CN1CCN(C(=O)Nc2cccc3ccccc23)CC1,0,1,·,1,1%,2.1*
Cc1ccc(S(=O)(=O)c2nc(S(C)(=O)=O)sc2NCC2CCCO2)cc1 (centres undefined),0,7,·,1.1,4%,2.1*
COc1ccccc1C1/C(=C(\O)c2c(C)nc3c(C)cccn23)C(=O)C(=O)N1CCCN(C)C (centres undefined),0,9,i,0.99,2%,0.98
COc1ccccc1-c1noc(-c2cccnc2)n1,9,10,i,0.98,4%,1.1
COc1ccc(N2C(=O)CSC23CCCCC3)cc1,4,10,i,1,6%,1.1
O=c1[nH]c2cc3c(cc2cc1CN(Cc1nnnn1CC1CCCO1)C1CCCC1)OCO3 (centres undefined),11,3,i,1.2,12%,2.5*
O=C(c1ccccc1F)N(Cc1ccccc1)C1CCS(=O)(=O)C1 (centres undefined),14,29,+,1.1,44%,1.2
COCCCNC(=O)C1C2C=CC3(CN(Cc4ccc(C)cc4)C(=O)C13)O2 (centres undefined),25*,0,i,1,12%,0.85
CC(=O)Nc1ccc2nc(-c3cccs3)[nH]c2c1,8,2,·,1.1,5%,2.3*
Nc1nnc(Cc2ccc(Cl)cc2)s1,1,9,i,0.98,3%,0.99
SMILES,Spn PMK inh,MK inhibit,Spn DPM-DC inh,A340 absorber,NADH coupling,Autofluor 339
COc1ccccc1N1C(=O)c2ccccc2NC1c1ccncc1 (centres undefined),0,12,·,1,3%,2.1*
COc1ccc2c(c1)cc1n2CCN2CCCN=C12,10,11,i,1.1,12%,2.1*
CSc1c(C#N)c(N)c(C#N)c2c1COC(C)(C)C2,11,7,·,1,3%,2.1*
CCOC(=O)C1CCCN(Cc2ccc(OC)cc2OC)C1 (centres undefined),0,49*,i,1.1,16%,1.1
CCn1c2ccccc2c2nc3cc(OC)c(OC)cc3nc21,11,·,+,1.1,26%,2.7*
Cc1cc(C)n2cc(CSCc3ccco3)nc2n1,19,0,i,0.98,5%,1.4
COc1ccc(CCNc2oc(-c3ccccc3OC)nc2C#N)cc1OC,15,14,·,1,15%,3.9*
COc1cccc(NC(=O)CSc2nc3c(c(=O)n2C)SC(C)C3)c1 (centres undefined),0,14,i,1.1,5%,1
O=C(NC12CC3CC(CC(C3)C1)C2)c1ccccc1O,6,9,i,1,7%,2.2*
Cc1cc(NCCCN2CCOCC2)n2ncc(-c3ccccc3)c2n1,16,10,i,1.1,12%,2.1*
CC(=O)c1cccc(NC(=O)Nc2cccnc2)c1,3,1,+,1,18%,0.45
c1ccc2nc(N3CCOCC3)c(N3CCOCC3)nc2c1,5,16,i,1.1,7%,1.1
CCCC(=O)N1CCN(c2ccc(NC(=O)c3cc4ccccc4o3)cc2)CC1,15,13,i,1.1,11%,1
O=C(Cc1cn2ccsc2n1)Nc1nc2c(s1)CN(Cc1ccccc1)CC2,15,7,i,1,7%,1.1
Cc1ccc(NC(=O)c2oc3ccccc3c2NC(=O)c2ccc3c(c2)OCO3)cc1,3,0,i,1.1,1%,2*
CCc1nc2ccccc2n1Cc1cc(=O)n2cc(C)ccc2n1,16,0,i,1.1,10%,3.4*
COc1ccccc1NC(=O)CC1Nc2ccccc2NC1=O (centres undefined),6,11,i,1.1,10%,1.4
CSc1nc(NC(C)=O)nc(C)c1Cl,5,0,i,1,2%,1.1
O=C(NCCCN1CCOCC1)c1cc2c(=O)[nH]c3ccccc3c2s1,4,9,·,1.1,7%,4.7*
CN(C)c1ccc(-c2nn3c(-c4ccccc4Cl)nnc3s2)cc1,0,6,·,1.1,3%,3.3*
CC(c1ccccc1F)n1cc(C(=O)NCCc2ccco2)nn1 (centres undefined),0,7,i,1,2%,1.1
COc1cccc(/C=N/n2c(C)nc3ccccc32)c1OC,4,6,i,1,3%,1.1
COc1ccc(C(=O)Nc2ccc(S(=O)(=O)N3CCCCC3)cc2)cc1OC,0,0,i,1.1,0%,1.1
Cc1cc(OCc2nn[nH]n2)c2c(C)c(CC(=O)O)c(=O)oc2c1,6,0,·,1.1,3%,3.9*
Cc1cc(C)nc(SCc2nnc(SCc3ccccc3Cl)o2)n1,13,10,i,1,3%,1.1
